Assay outcomes from PubChem.
Sfp PPTase inh: inhibitors of Bacillus subtilis Sfp phosphopantetheinyl transferase | Q9F4F7 | 310,000 compounds, 3.5% hits | Potency, µM, without a hit: largest response in the series, negative = inhibition, hits mostly inhibitors | Biochemical Sfp PPTase activity, qHTS;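 further: the enzyme is Sfp with the accession as filed and its product quenches rhodamine fluorescence; 0% = enzyme reaction without inhibitor and -100% = no enzyme wells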
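After 15 min at room temperature with compound, 15 nM Sfp received 5 uM rhodamine-CoA plus 12.5 uM BHQ-2-ybbR (50 mM Hepes pH 7.6, 10 mM MgCl2). Rate came from the fluorescence difference over 30 min, ex 525/em 598 nm.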
BAZ2B inh: blocks human BAZ2B | 360,000 compounds, 4.4% hits | AlphaScreen BAZ2B-H3K14Ac peptide displacement | Potency, µM (titrated, usually from 114 µM), without a hit: at the top dose activity change, negative = inhibition, actives largely listed as inhibitors | AID 504333 | Q9UIF8; further: on the % scale 0 is the no-effect control and ±100 the full control effect; nearly all actives have a fitted effect of over 60% in size
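Inhibition is scored as reduced AlphaScreen emission. The BAZ2B/b-H3(5-23)K14Ac complex (50 nM each) in PBS pH 7.4, 0.01% Tween-20 meets compound (up to 110 uM) for 30 min at RT before bead addition.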
G9a inh: blocks human histone lysine methyltransferase G9a; Q96KQ7; G9a H3K9 monomethylation, AlphaScreen, 2 h; Potency, µM (top dose mostly 102 µM), inactives show at the top dose activity, negative = inhibition, most hits filed as inhibitors; 350,000 compounds, 8.8% hits; AID 504332; further: on the % scale 0 is the no-effect control and ±100 the full control effect; nearly all actives have a fitted effect of over 75% in size
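Readings reflect AlphaScreen signal from monomethyl-H3K9 antibody detection. HMT at 20 nM; substrate b-H3K9 500 nM; cofactor SAM 20 uM; 2 h RT reaction; compounds tested as titrations in qHTS with 15 min preincubation.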
HP1b binding inh: HP1-beta chromodomain-methylated histone interaction inhibition; P83916; AlphaScreen HP1-beta / biotin-H3K9me3 peptide binding; Potency, µM (series often up to 114 µM), for inactives: at the top dose activity change, negative = inhibition, actives largely listed as inhibitors; 390,000 compounds, 0.56% hits; further: nearly all actives have a fitted effect of over 70% in size
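HP1-beta protein (50 nM final) preincubated 30 min at room temperature with biotinylated H3(1-18)K9me3 peptide (50 nM) in PBS pH 7.4, 0.01% Tween-20, then compound added for 30 min. AlphaScreen streptavidin donor/nickel chelate acceptor beads (10 ug/mL final), 30 min dark, luminescence read.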
JMJD2A Tudor: inhibitors of human JMJD2A Tudor domain; 390,000 compounds, 4.4% hits; Potency, µM (top dose mostly 114 µM), without a hit: at the top dose activity change, negative = inhibition, most hits filed as inhibitors; O75164; AlphaScreen JMJD2A-Tudor / H3K4me3 peptide binding; further: on the % scale 0 is the no-effect control and ±100 the full control effect; nearly all actives have a fitted effect of over 50% in size
L3MBTL1 inh: L3MBTL1 (human) inhibition; Q9Y468; AlphaScreen L3MBTL1–H3K9me1 peptide binding; Potency, µM (highest dose often 57.1 µM), without a hit: at the highest dose activity, negative = inhibition, actives largely listed as inhibitors; 230,000 compounds, 0.66% hits; AID 485360; further: on the % scale 0 is the no-effect control and ±100 the full control effect; nearly all actives have a fitted effect of over 60% in size
Target sequence (Q9Y468 whole entry, looked up): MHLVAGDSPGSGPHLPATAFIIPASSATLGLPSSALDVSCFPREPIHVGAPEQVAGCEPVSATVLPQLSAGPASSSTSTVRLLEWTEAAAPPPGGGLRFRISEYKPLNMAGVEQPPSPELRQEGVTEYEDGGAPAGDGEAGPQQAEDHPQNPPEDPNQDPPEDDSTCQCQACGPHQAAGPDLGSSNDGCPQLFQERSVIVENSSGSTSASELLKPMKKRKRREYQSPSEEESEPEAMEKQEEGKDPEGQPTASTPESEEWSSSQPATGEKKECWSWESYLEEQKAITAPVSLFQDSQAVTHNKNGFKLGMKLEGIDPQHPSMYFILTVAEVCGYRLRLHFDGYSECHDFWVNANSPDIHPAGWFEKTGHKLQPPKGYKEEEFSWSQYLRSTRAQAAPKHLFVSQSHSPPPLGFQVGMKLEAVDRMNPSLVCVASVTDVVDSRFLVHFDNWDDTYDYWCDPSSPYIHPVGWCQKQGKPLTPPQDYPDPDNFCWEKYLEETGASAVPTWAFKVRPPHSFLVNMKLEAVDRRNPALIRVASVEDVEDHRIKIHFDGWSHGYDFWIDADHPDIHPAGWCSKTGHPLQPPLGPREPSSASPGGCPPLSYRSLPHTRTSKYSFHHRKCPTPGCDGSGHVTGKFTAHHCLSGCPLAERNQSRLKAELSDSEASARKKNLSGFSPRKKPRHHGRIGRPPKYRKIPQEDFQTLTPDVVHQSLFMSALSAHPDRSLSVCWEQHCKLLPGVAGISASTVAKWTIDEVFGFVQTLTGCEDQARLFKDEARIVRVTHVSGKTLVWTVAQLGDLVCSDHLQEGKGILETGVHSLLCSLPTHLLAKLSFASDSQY
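AlphaScreen assay: L3MBTL1 (50 nM final) was preincubated 30 min at room temperature with biotinylated H3(1-15)K9me1 peptide (75 nM final), then 30 min with library compounds; streptavidin donor and nickel chelate acceptor beads (10 ug/mL final) added, 30 min dark.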
* hit, by the source's call; ? = inconclusive; . = no result given; [ ] = another dose, or the depositor's remark. Shown are actives, neighbours in structure and some others; about 12% of the full set was active somewhere. The call rests on the fitted dose curve; in most records, active means well fitted curve in the direction sought with a large enough effect; inconclusive means small, poorly fitted or top-dose-only effect, or another doubt; inactive means no such curve, though single readings can be large; an effect the other way counts as inactive or inconclusive. Potency means the concentration at half of the fitted maximal effect.

SMILES	Sfp PPTase inh	BAZ2B inh	G9a inh	HP1b binding inh	JMJD2A Tudor	L3MBTL1 inh
Clc1ccc2c(N/N=C/c3cccnc3)ccnc2c1	50.1µM*	-3.4%	-8.2%	4.1%	-20.1%	12.9%
CCCC(=O)Nc1ccc2c(c1)nc1n2CCN(CCOC)C1	-13.4%	-0.5%	25.1µM*	44.8%	-9.8%	.
Cc1ccccc1NC(=O)C(=O)NCC(c1ccc2c(c1)OCO2)N1CCN(c2ccccc2)CC1 (configuration not stated)	.	?	-5.5%[59 µM]	-9.6%[57 µM]	-26.1%	.
Nc1c(C(=O)Nc2ccc(Cl)c(C(=O)O)c2)sc2nc3c(cc12)CCCC3	5.0%	-14.9%	44.7µM*	43.7%	-2.1%	.
S=C1NC2(CCCC2)Nc2ccccc21	-66.6%	?	11.2µM*	48.9%	-13.0%	1.0%
CC(C)c1ccc(Nc2ncnc3c2nc2n3CCCC2)cc1	.	-2.4%	-4.4%[59 µM]	45.5%	-11.6%	.
CCCn1nc(C(=O)Nc2nc(-c3ccccn3)cs2)c2ccccc2c1=O	.	?	44.1%[12.7 µM]	29.5%	56.2µM*	?
C=CCn1c(SC(F)F)nc2scc(-c3ccco3)c2c1=O	?	-12.0%	-61.4%	-3.7%	14.5%	.
Cc1ccc(C(C)C)cc1OCC(=O)NC1CCCCCCC1	.	71.3%	78.2%[59 µM]	122.5%	93.1%	32.3%
COc1ccc2c(-c3ccc(OCCN4CCCCC4)cc3)c(-c3ccccc3OC)sc2c1	.	.	.	-33.7%	28.2µM*	-24.0%
CCc1cccc(-n2nnc(-c3nsc(NC(=O)c4cccs4)n3)c2C)c1	.	-6.5%	-12.3%[59 µM]	22.6%	-14.0%	.
Cc1cnc(NC(=O)COc2ccccc2Cl)s1	18.1%	1.2%	56.2µM*	9.9%	-18.2%	0.5%
Cc1ccc2c(CC(=O)Nc3ccc(S(=O)(=O)N4CCCCC4C)cc3)coc2c1C (configuration not stated)	.	?	-42.7%[59 µM]	1.3%	-18.8%	.
O=C(NNc1cccc([N+](=O)[O-])c1)/C(=C\c1cccnc1)NC(=O)c1ccccc1	-19.0%	-23.7%	50.1µM*	23.7%	-8.0%	-7.7%
CCOc1ccc(NC2c3ccccc3C(=O)N2Cc2ccc3c(c2)OCO3)cc1 (configuration not stated)	1.4%	15.8µM*	35.5µM*	?	44.7µM*	.
CCC(=O)c1ccc(OCC(=O)Nc2cc(S(=O)(=O)N3CCCCC3)ccc2N2CCN(CC)CC2)cc1	.	-35.1%	10µM*	-9.0%	-30.8%	-5.0%
CCc1cc(C(=O)Nc2nc(-c3ccccn3)cs2)sc1C	.	70.8µM*	-7.5%[12.7 µM]	27.6%	?	-5.5%
COCC(=O)N1CCC2(CCN(Cc3ccccc3OC)CC2)CC1	31.7%	.	-3.1%[12.7 µM]	.	.	.
CCCNC(=O)c1ccc(N2CCC3(CC2)CC(c2ccccc2)=NO3)c(NC(=O)c2cccc(OC)c2)c1	13.2%	?	44.7µM*	22.9%	56.2µM*	-1.5%
Cc1ccc2c(NC(=O)c3ccc(Br)o3)cccc2n1	4.8%	-6.5%	.	21.1%	-4.2%	.
Cc1ccccc1C(=O)N1CCC(C(=O)Nc2ccccc2N2CCCC2)CC1	.	1.5%	50.1µM*	-4.4%	-28.2%	-8.3%
CC(=O)NCCNc1cc(-c2ccccc2C)ncn1	8.6%	.	2.8%[0.501 µM]	.	.	.
COC(=O)C1C(O)CC[C@@H]2CN3CCc4c([nH]c5ccccc45)C3C[C@@H]12 (some centres not stated)	7.1%	.	-34.4%[2.33 µM]	.	.	.
O=C(Nc1cccc(-c2ccc(N3CCCCC3)nn2)c1)C(F)(F)F	5.5%	22.8%	11.6%	40.4%	-1.0%	.
Cc1cccc(NC(=O)CSc2ncc3c(n2)-c2ccccc2N(Cc2ccc(F)cc2)S3(=O)=O)c1C	.	?	0.0%[59 µM]	-5.1%	-14.6%	.
SMILES	Sfp PPTase inh	BAZ2B inh	G9a inh	HP1b binding inh	JMJD2A Tudor	L3MBTL1 inh
CC1=NN(C(N)=S)C(C)(C)C1	?	-6.0%	.	43.3%	-10.4%	14.7%
COc1ccc(/C=N/NC(=O)Cn2nc(C)c([N+](=O)[O-])c2C)cc1	-2.1%	-2.5%	13.3%[59 µM]	10.7%	79.4µM*	-1.9%
CCOC(=O)c1ccc(S(=O)(=O)N2CC(=O)Nc3ccccc32)cc1	-21.1%	3.0%	10µM*	5.2%	-19.1%	.
O=C(NC1CC(=O)N(c2ccc(Cl)cc2)C1)c1ccc(S(=O)(=O)N2CCCC2)cc1 (configuration not stated)	.	3.1%	3.1%[59 µM]	47.2%	-18.8%	.
COc1cccc(C2=NOC(C(=O)Nc3ccc4c(c3)OCO4)C2)c1OC (configuration not stated)	0.1%	-8.1%	44.7µM*	0.4%	-12.1%	.
CS(=O)(=O)n1nc(-c2ccco2)nc1NCc1ccccc1Cl	.	-9.2%	-31.1%[59 µM]	22.0%	-13.2%	.
O=C(NCC(c1cccs1)S(=O)(=O)c1cccs1)c1ccccc1 (configuration not stated)	.	-2.8%	8.1%[59 µM]	31.7%	0.0%	.
CN1CCCN([C@@H](c2ccccc2)c2ccc(Cl)cc2)CC1	4.8%	.	-6.4%[21.5 µM]	.	.	.
